Reference: PubChem BioAssay (EPA / NIEHS)
Activity calls are given as the source filed them. How the source made its calls: active means hit-call score of the fitted dose curve at least 0.9, where 1 is the maximum; inactive means score below 0.9.

Key:
[1] = read-out: Macrophage colony-stimulating factor (MCSF), CSF1 (gene 1435); experiment: BSK_hDFCGF_MCSF: BioMAP Diversity Plus: hDFCGF Assay for Macrophage colony-stimulating factor (MCSF) Biomarker Activity (AID 2283060); conditions: primary human foreskin fibroblasts; actives raise or lower the signal
In short: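 fibroblasts (human foreskin, primary), 24 h post-dose; M-CSF by ELISA; bidirectional fit, DMSO = baseline.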

[2] = read-out: TIMP metallopeptidase inhibitor 1 (TIMP1), TIMP1 (gene 7076); experiment: BSK_hDFCGF_TIMP1: BioMAP Diversity Plus: hDFCGF Assay for TIMP metallopeptidase inhibitor 1 (TIMP1) Biomarker Activity (AID 2283062); conditions: primary human foreskin fibroblasts; actives raise or lower the signal
In short: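 Bidirectional curve fitting against DMSO baseline yielded this endpoint, based on ELISA detection of TIMP-1 in primary human foreskin fibroblasts exposed to compound for 24 h.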

[3] = read-out: Monokine induced gamma interferon (MIG), CXCL9 (gene 4283); experiment: BSK_hDFCGF_MIG: BioMAP Diversity Plus: hDFCGF Assay for Monokine induced gamma interferon (MIG) Biomarker Activity (AID 2283063); conditions: primary human foreskin fibroblasts; actives raise or lower the signal
In short: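 Endpoint derived by bidirectional fitting relative to DMSO; MIG quantified via ELISA in primary human foreskin fibroblasts harvested 24 h after dosing.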

[4] = read-out: Matrix Metallopeptidase 1 (MMP1), MMP1 (gene 4312); experiment: BSK_hDFCGF_MMP1: BioMAP Diversity Plus: hDFCGF Assay for Matrix Metallopeptidase 1 (MMP1) Biomarker Activity (AID 2283064); conditions: primary human foreskin fibroblasts; actives raise or lower the signal
In short: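 Primary human foreskin fibroblasts exposed to chemicals for 24 h; MMP1 measured by ELISA. Cytotoxicity tracked by SRB staining in parallel cultures; bidirectional fit relative to DMSO.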

[5] = read-out: Vascular cell adhesion molecule 1 (VCAM1), VCAM1 (gene 7412); experiment: BSK_hDFCGF_VCAM1: BioMAP Diversity Plus: hDFCGF Assay for Vascular cell adhesion molecule 1 (VCAM1) Biomarker Activity (AID 2283065); conditions: primary human foreskin fibroblasts; actives raise or lower the signal;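 on AC50: VCAM-1 protein level quantified by ELISA after 24 h chemical exposure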
In short: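 Measured after 24 h chemical treatment of primary human skin fibroblasts, VCAM-1 was detected by ELISA and concentration-response analysed in both directions versus DMSO vehicle.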

[6] = read-out: Plasminogen activator inhibitor-1 (PAI1), SERPINE1 (gene 5054); experiment: BSK_hDFCGF_PAI1: BioMAP Diversity Plus: hDFCGF Assay for Plasminogen activator inhibitor-1 (PAI1) Biomarker Activity (AID 2283066); conditions: primary human foreskin fibroblasts; actives raise or lower the signal
In short: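 Human foreskin fibroblast primary cells, 24 h chemical exposure; PAI-1 measured by ELISA. Bidirectional fitting relative to DMSO; parallel cultures stained with SRB for total protein to flag overt cytotoxicity.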

[7] = read-out: Intercellular Adhesion Molecule 1 (ICAM1), ICAM1 (gene 3383); experiment: BSK_KF3CT_ICAM1: BioMAP Diversity Plus: KF3CT Assay for Intercellular Adhesion Molecule 1 (ICAM1) Biomarker Activity (AID 2283067); conditions: primary human keratinocytes with fibroblasts; actives raise or lower the signal
In short: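 Bidirectional curve fitting against a DMSO baseline was applied to ICAM-1 ELISA signal from primary human skin co-cultures harvested 24 h after treatment, with SRB staining of parallel wells for overt cytotoxicity.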

[8] = read-out: Interferon-gamma inducible Protein 10 (IP10), CXCL10 (gene 3627); experiment: BSK_KF3CT_IP10: BioMAP Diversity Plus: KF3CT Assay for Interferon-gamma inducible Protein 10 (IP10) Biomarker Activity (AID 2283068); conditions: primary human keratinocytes with fibroblasts; actives raise or lower the signal
In short: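 In a primary skin co-culture of keratinocytes and fibroblasts, IP-10 is quantified by ELISA at 24 h after dosing. SRB staining of parallel wells monitors overt toxicity. Curves are fitted both directions against DMSO.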

[9] = BSK_KF3CT_SRB: Viability Assessment in the BioMAP Diversity Plus: KF3CT Assay (AID 2283069); conditions: primary human keratinocytes with fibroblasts;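 further: total protein by sulforhodamine B staining as a cytotoxicity measure; read 24 h after compound addition; fitted for both signal gain and loss against DMSO baseline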
In short: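 Human keratinocyte and foreskin fibroblast co-culture exposed to chemical for 24 h. Total protein measured in parallel cultures by 0.1% sulforhodamine B staining after 10% TCA fixation, read at 560 nm; bidirectional fit relative to DMSO.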

[10] = read-out: Interleukin-1 alpha (IL1a), IL1A (gene 3552); experiment: BSK_KF3CT_IL1a: BioMAP Diversity Plus: KF3CT Assay for Interleukin-1 alpha (IL1a) Biomarker Activity (AID 2283070); conditions: primary human keratinocytes with fibroblasts; actives raise or lower the signal
In short: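 Primary human keratinocyte plus foreskin fibroblast co-culture, dosed and measured at 24 h in 96-well plates. IL-1a level quantified by ELISA; bidirectional fit relative to DMSO.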

[11] = read-out: TIMP metallopeptidase inhibitor 2 (TIMP2), TIMP2 (gene 7077); experiment: BSK_KF3CT_TIMP2: BioMAP Diversity Plus: KF3CT Assay for TIMP metallopeptidase inhibitor 2 (TIMP2) Biomarker Activity (AID 2283071); conditions: primary human keratinocytes with fibroblasts; actives raise or lower the signal
In short: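 Co-culture of human primary keratinocytes and foreskin fibroblasts, measured 24 h after chemical dosing. TIMP-2 quantified by ELISA and fitted in both directions relative to DMSO. Cytotoxicity checked in parallel cultures by SRB total-protein staining.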

[12] = read-out: Transforming growth factor beta 1 (TGFb1), TGFB1 (gene 7040); experiment: BSK_KF3CT_TGFb1: BioMAP Diversity Plus: KF3CT Assay for Transforming growth factor beta 1 (TGFb1) Biomarker Activity (AID 2283072); conditions: primary human keratinocytes with fibroblasts; actives raise or lower the signal
In short: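 Human keratinocyte/foreskin fibroblast co-culture; TGF-b1 measured by ELISA 24 h after dosing, fitted bidirectionally versus DMSO. Cytotoxicity checked in parallel cultures by total protein (SRB staining, 560 nm).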

[13] = read-out: C-C motif chemokine 2 (Homo sapiens) (UniProt P13500); experiment: BSK_KF3CT_MCP1: BioMAP Diversity Plus: KF3CT Assay for Monocyte Chemoattractant Protein 1 (MCP1/CCL2) Biomarker Activity (AID 2283073); conditions: primary human keratinocytes with fibroblasts; actives raise or lower the signal
In short: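 Biomarker MCP-1 is measured by ELISA in primary human keratinocytes co-cultured with foreskin fibroblasts, 24 h after chemical treatment; DMSO serves as the negative control and activity baseline.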

[14] = read-out: Matrix Metallopeptidase 9 (MMP9), MMP9 (gene 4318); experiment: BSK_KF3CT_MMP9: BioMAP Diversity Plus: KF3CT Assay for Matrix Metallopeptidase 9 (MMP9) Biomarker Activity (AID 2283074); conditions: primary human keratinocytes with fibroblasts; actives raise or lower the signal;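 on AC50: MMP9 protein level quantified by ELISA in the co-culture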
In short: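 Human keratinocyte and foreskin fibroblast co-culture exposed to chemicals for 24 h; MMP9 biomarker measured by ELISA, bidirectional fitting relative to DMSO; cytotoxicity tracked by SRB total protein staining in parallel cultures.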

[15] = read-out: urokinase plasminogen activator (uPA), PLAU (gene 5328); experiment: BSK_KF3CT_uPA: BioMAP Diversity Plus: KF3CT Assay for urokinase plasminogen activator (uPA) Biomarker Activity (AID 2283075); conditions: primary human keratinocytes with fibroblasts; actives raise or lower the signal
In short: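 Primary human keratinocyte/foreskin fibroblast co-culture exposed to chemical; uPA measured by ELISA at 24 h. Bidirectional fit versus DMSO, with parallel SRB total-protein staining for cytotoxicity.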

CD40, CD40 (gene 958) = experiment: BSK_LPS_CD40: BioMAP Diversity Plus: LPS Assay for CD40 Biomarker Activity (AID 2283076); conditions: primary human HUVEC with PBMC; actives raise or lower the signal
In short: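 Using a multiplexed primary human co-culture (umbilical vein endothelium plus PBMC), CD40 was read by ELISA 24 h after dosing, with cytotoxicity tracked by sulforhodamine B staining of parallel cultures and activity fitted bidirectionally versus DMSO.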

[16] = read-out: E-selectin (Homo sapiens) (UniProt P16581); experiment: BSK_LPS_Eselectin: BioMAP Diversity Plus: LPS Assay for Eselectin Biomarker Activity (AID 2283077); conditions: primary human HUVEC with PBMC; actives raise or lower the signal
In short: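 Dose chemical onto LPS-driven HUVEC/PBMC co-culture; after 24 h, run ELISA for E-selectin; fit up- and down-going responses relative to DMSO control.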

[17] = read-out: Interleukin-8 (IL8), CXCL8 (gene 3576); experiment: BSK_LPS_IL8: BioMAP Diversity Plus: LPS Assay for Interleukin-8 (IL8) Biomarker Activity (AID 2283078); conditions: primary human HUVEC with PBMC; actives raise or lower the signal
In short: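 In this LPS system, chemical-treated human umbilical vein endothelium/PBMC co-cultures were harvested at 24 h for IL-8 ELISA.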

[18] = BSK_hDFCGF_SRB: Viability Assessment in the BioMAP Diversity Plus: hDFCGF Assay (AID 2283061); conditions: primary human foreskin fibroblasts;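 further: cells exposed to compound for 24 h before the read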
In short: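 SRB-based viability read on primary human skin fibroblasts at 24 h: TCA fixation, 0.1% dye, 560 nm. Gain or loss of signal is fitted against the DMSO negative control.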

[19] = BSK_LPS_SRB: Viability Assessment in the BioMAP Diversity Plus: LPS Assay (AID 2283079); conditions: primary human HUVEC with PBMC;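 further: total protein by sulforhodamine B absorbance as a cytotoxicity measure; measured one day after compound addition; fitted in both directions against DMSO so loss or gain of signal counts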
In short: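 Cytotoxicity endpoint in human endothelial–PBMC co-culture: 24 h exposure, then SRB (0.1%) staining, 560 nm read.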

Measured: AC50

Chain of E-selectin (Homo sapiens) (P16581 whole entry, looked up): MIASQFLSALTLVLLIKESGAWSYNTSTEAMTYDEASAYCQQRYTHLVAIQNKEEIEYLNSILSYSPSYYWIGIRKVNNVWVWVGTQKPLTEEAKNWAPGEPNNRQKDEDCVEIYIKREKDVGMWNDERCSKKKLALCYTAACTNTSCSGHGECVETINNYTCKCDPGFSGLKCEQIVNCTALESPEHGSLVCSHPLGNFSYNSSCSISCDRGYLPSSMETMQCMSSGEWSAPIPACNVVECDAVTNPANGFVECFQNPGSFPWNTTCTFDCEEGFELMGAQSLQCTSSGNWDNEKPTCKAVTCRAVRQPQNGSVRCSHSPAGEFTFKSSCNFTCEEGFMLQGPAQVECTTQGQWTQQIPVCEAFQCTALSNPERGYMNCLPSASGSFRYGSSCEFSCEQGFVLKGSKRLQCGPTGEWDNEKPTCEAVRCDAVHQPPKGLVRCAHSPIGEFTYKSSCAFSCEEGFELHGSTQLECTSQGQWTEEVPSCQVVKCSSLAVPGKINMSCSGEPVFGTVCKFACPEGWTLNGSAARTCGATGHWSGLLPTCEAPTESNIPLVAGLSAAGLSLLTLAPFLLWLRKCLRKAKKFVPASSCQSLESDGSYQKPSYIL

C=CC(=O)NCNC(=O)C=C
not listed: [18] | [19]
inactive: all other assays above

CC(C)(c1ccccc1)c1ccc(O)cc1
active: [1] 30.7 µM | [18] 33.8 µM | [2] 32 µM | [3] 39 µM | [4] 32.8 µM | [5] 34.7 µM | [6] 32.2 µM | [7] 36.9 µM | [8] 35.9 µM | [9] 33.1 µM | [10] 31.2 µM | [11] 34.3 µM | [12] 34.5 µM | [13] 34.8 µM | [14] 31.4 µM | [15] 31.5 µM | CD40, CD40 (gene 958) 32.5 µM | [16] 36.7 µM | [17] 35.3 µM | [19] 33.1 µM

CCSC(=O)N(CC)C1CCCCC1
not listed: [18] | [19]
inactive: all other assays above

CCC(C)c1cc([N+](=O)[O-])cc([N+](=O)[O-])c1O (configuration not stated)
active: [1] 4.2 µM | [18] 7.45 µM | [6] 12 µM | [8] 3.97 µM | [13] 11.6 µM | [14] 12.6 µM | [16] 27 µM | [17] 27.5 µM | [19] 20 µM
not listed: CD40, CD40 (gene 958)
inactive: all other assays above

Sc1ccccc1
not listed: [12] | [19]
inactive: all other assays above

ClC1=C(Cl)[C@]2(Cl)[C@@H]3[C@H]4C[C@H]([C@@H]5O[C@H]45)[C@@H]3[C@@]1(Cl)C2(Cl)Cl
active: [19] 7.24 µM
not listed: [6]
inactive: all other assays above
